A short description of assay [1]: qHTS assay to identify small molecule antagonists of the thyroid receptor (TR) signaling pathway (AID 743065). Also: nearly all actives have a fitted effect of over 55% in size. Also: potency is read from the fitted curve at half-maximal effect. As to activity, negative = inhibition: series mostly up to about 70 µM. In a few lines:
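Antagonism measured as loss of luciferase signal in GH3 cells stably carrying a TRE-luciferase reporter, co-treated with compound and T3 (1 nM final) for 23.5 h at 37 C. Viability was read in the same well by CellTiter-Fluor.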

The subject of assay [2] is thyroid hormone receptor (rat, GH3 cells). Kind of assay: qHTS assay to identify small molecule agonists of the thyroid receptor (TR) signaling pathway (AID 743066; calls by dose curve; also: potency is read from the fitted curve at half-maximal effect).
The target of assay [3] is Estrogen receptor (Homo sapiens) (UniProt P03372). Kind of assay: qHTS assay to identify small molecule antagonists of the estrogen receptor alpha (ER-alpha) signaling pathway (AID 743069; active = well fitted curve in the direction sought with a large enough effect in the signal ratio in the repeat runs, not every such curve was filed as active; the % refers to the signal ratio; also: potency is read from the fitted curve at half-maximal effect). In a few lines:
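Antagonist mode: compounds in DMSO were co-added with 17beta-estradiol to ER-alpha-bla HEK293 cells (2% charcoal-stripped serum) and left 18 h at 37C. Reporter inhibition was measured as FRET fluorescence after 2 h LiveBLAzer substrate at room temperature.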

Assay [4] is described as follows: qHTS assay to identify small molecule antagonists of the estrogen receptor alpha (ER-alpha) signaling pathway - cell viability counter screen (AID 743074; calls by dose curve;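 also: HEK293 cells carrying ER-alpha-UAS-bla reporter stimulated with 17beta-estradiol; nearly all actives have a fitted effect of over 45% in size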).
For assay [5], the target named is Estrogen receptor (Homo sapiens) (UniProt P03372). Put plainly: qHTS assay to identify small molecule agonists of the estrogen receptor alpha (ER-alpha) signaling pathway (AID 743075; calls by dose curve;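 also: HEK293 GripTite cells with ER-alpha and UAS-driven beta-lactamase reporter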).
Estrogen receptor (Homo sapiens), sequence (P03372 whole entry, looked up): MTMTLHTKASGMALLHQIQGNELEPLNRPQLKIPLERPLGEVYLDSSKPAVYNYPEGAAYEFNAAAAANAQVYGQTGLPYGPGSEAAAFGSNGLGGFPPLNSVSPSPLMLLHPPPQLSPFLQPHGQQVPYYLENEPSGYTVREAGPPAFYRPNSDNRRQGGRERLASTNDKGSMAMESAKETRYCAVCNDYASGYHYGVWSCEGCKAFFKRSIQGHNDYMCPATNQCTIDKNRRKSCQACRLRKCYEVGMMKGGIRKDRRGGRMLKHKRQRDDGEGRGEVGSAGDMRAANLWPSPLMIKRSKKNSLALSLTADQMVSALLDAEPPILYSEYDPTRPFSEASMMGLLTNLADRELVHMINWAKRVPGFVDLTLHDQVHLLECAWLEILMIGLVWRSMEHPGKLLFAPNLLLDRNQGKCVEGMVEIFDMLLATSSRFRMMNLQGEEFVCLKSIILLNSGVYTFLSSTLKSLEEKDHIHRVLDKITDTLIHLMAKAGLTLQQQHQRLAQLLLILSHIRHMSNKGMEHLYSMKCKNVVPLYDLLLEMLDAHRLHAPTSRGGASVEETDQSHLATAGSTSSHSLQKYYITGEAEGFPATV
The target is the same in assay [6]. Put plainly: qHTS assay to identify small molecule agonists of the estrogen receptor alpha (ER-alpha) signaling pathway using the BG1 cell line (AID 743079). Also: nearly all actives have a fitted effect of over 20% in size.
Assay [7] in a line: qHTS assay to identify small molecule antagonists of the estrogen receptor alpha (ER-alpha) signaling pathway using the BG1 cell line (AID 743080; calls by dose curve;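 also: BG1 cells stimulated with 17beta-estradiol alongside compound; series mostly up to about 70 µM; nearly all actives have a fitted effect of over 25% in size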). In a few lines:
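BG1Luc4E2, endogenous ER-alpha, 4xERE-luc; 5 d charcoal-stripped FBS, phenol red free; 24 h plating; cpd + 17beta-estradiol 21.5 h, 37 C/5% CO2; CellTiter-Fluor viability 30 min, then ONE-Glo luciferase 30 min RT.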

Assay [8] in a line: qHTS assay to identify small molecule antagonists of the estrogen receptor alpha (ER-alpha) signaling pathway using the BG1 cell line - cell viability counter screen (AID 743081).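 Also: compound given together with 17beta-estradiol as the ER stimulus; nearly all actives have a fitted effect of over 45% in size.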 Also: potency is read from the fitted curve at half-maximal effect.
The nature of assay [9]: qHTS assay to identify small molecule antagonists of the thyroid receptor (TR) signaling pathway - cell viability counter screen (AID 743064). Also: nearly all actives have a fitted effect of over 50% in size. Also: potency is read from the fitted curve at half-maximal effect. In a few lines: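 In-well cytotoxicity read by CellTiter-Fluor (30 min, 37 C) following 23.5 h exposure of GH3 cells bearing a TRE-luciferase sensor. Compounds were added alongside 1 nM (final) T3 to drive TR transactivation.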
The next assay addresses Aromatase (Homo sapiens) (UniProt P11511). Kind of assay: qHTS assay to identify aromatase inhibitors (AID 743083). Also: series mostly up to about 70 µM; nearly all actives have a fitted effect of over 55% in size.

SMILES strings stand for the structures. Several values for one entry are separate records, joined by “and”; a condition that tells them apart may be missing. Equal entries are not always repeated. Records with an inconclusive call do not appear. More than one record can exist for a structure, and the calls need not agree. Values without a mark were called inactive. Activity calls are given as the source filed them. Unless noted, calls follow the shape of the dose curve; as a rule, active = well fitted curve in the direction sought with a large enough effect in the repeat runs; inconclusive = weak or mixed curves; inactive = no such curve, though single readings can be large; an effect the other way counts as inactive or inconclusive.
% is scaled to controls: 0 for no effect and ±100 for the full control effect.

Aromatase (Homo sapiens), sequence (P11511 whole entry, looked up): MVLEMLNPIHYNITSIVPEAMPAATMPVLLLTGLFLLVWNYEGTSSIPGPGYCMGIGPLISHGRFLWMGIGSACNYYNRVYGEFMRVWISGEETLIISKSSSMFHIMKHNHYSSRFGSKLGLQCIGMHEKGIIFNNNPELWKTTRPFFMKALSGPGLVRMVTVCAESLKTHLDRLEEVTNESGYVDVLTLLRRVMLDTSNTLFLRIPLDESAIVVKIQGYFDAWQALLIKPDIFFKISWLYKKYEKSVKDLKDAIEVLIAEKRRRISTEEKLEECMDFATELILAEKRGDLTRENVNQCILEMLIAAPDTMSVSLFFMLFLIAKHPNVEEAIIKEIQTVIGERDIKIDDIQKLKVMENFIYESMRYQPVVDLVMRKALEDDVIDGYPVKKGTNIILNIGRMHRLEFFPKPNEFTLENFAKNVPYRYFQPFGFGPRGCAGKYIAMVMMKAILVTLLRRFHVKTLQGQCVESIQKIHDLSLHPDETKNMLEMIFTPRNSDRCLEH

For `O=P(OC(CCl)CCl)(OC(CCl)CCl)OC(CCl)CCl`, the Potency in assay [1] is 61.1 µM (active); in assay [3], 54.9 µM [inhibitor] (active). The Potency result in [2], in [5], in [6], in assay [7] and in assay [8] was “inactive” each time. Moreover, the outcome in assay [4] was inactive.
For `C[C@H]1C[C@H]2[C@@H]3CCC4=CC(=O)C=C[C@]4(C)[C@@]3(F)[C@@H](O)C[C@]2(C)[C@@]1(O)C(=O)CO`, the Potency entry (in assay [9]; in [1]; in assay [2]; in assay [8]; with Aromatase (Homo sapiens)) was “inactive” throughout. In [4], the outcome was inactive.
As for `CC(C)(C)[C@@H](O)[C@@H](Cc1ccc(Cl)cc1)n1cncn1`, the Potency entry (in assay [9]; in assay [1]; in assay [2]; in assay [8]; in the assay with Aromatase (Homo sapiens)) was “inactive” in each case. In assay [4], the outcome was inactive.
In the case of `CCCCCCCCCCCCCCCO`, the Potency entry (in assay [9]; in assay [1]; in assay [2]; in assay [8]; with Aromatase (Homo sapiens)) was “inactive” in each case.
`CCN(CC)CCCC(C)Nc1ccnc2cc(Cl)ccc12` (centres undefined): in assay [1], the Potency was 26.6 µM (active). The activity, negative = inhibition in assay [1] was -19.4% [at 8.44 µM]. The Potency entry in [2], in assay [3], in assay [5], in assay [6], in [7] and in assay [8] was “inactive” in each case. For the same compound, in the assay with Aromatase (Homo sapiens), the Potency entry was “inactive”. Besides, in [4], the compound was called inactive.
In the case of `CCCCCC(N)=O`, the Potency result (in assay [9]; in assay [1]; in [2]; in assay [8]; with Aromatase (Homo sapiens)) was “inactive” each time. For the same compound, in assay [4], the compound was classed as inactive.
`O=C(O)c1ccc(C(=O)O)cc1`: the Potency result (in assay [9]; in assay [1]; in assay [2]; in [8]; with Aromatase (Homo sapiens)) was “inactive” throughout. Further, the outcome in assay [4] was inactive.
With `CC1CCC(C(C)C)C(O)C1` (centres undefined), the Potency entry (in assay [9]; in assay [1]; in assay [2]; in [8]; with Aromatase (Homo sapiens)) was “inactive” in each case. In addition, the outcome in assay [4] was inactive.
For the compound `O=C(O)c1cc(C(=O)O)cc(S(=O)(=O)O)c1`, the Potency entry (in assay [9]; in assay [1]; in assay [2]; in [8]; with Aromatase (Homo sapiens)) was “inactive” each time. Further, the result in assay [4] was inactive.
`CCCCOC(=O)COc1ccc(Cl)cc1Cl`: the Potency result (in assay [9]; in assay [1]; in [2]; in assay [8]; with Aromatase (Homo sapiens)) was “inactive” in each case. The result in assay [4] was inactive.
In the case of `OCc1cccnc1`, the Potency result in [9], in [2], in assay [3], in assay [5], in [6] and in [7] was “inactive” throughout. The Potency result (in [8]; in the assay with Aromatase (Homo sapiens)) was “inactive” throughout. Also, in assay [4], the call was inactive.
For the compound `CCCCCOC(C)=O`, the Potency result in assay [1], in assay [2], in assay [3], in assay [5], in assay [6] and in assay [7] was “inactive” throughout. Moreover, the Potency result (in assay [8]; with Aromatase (Homo sapiens)) was “inactive” throughout. The compound was classed as inactive in assay [4].
Regarding `O=c1[nH]c(=O)n([C@H]2CCCO2)cc1F`, the Potency result (in assay [9]; in [1]; in assay [2]; in [8]; in the assay with Aromatase (Homo sapiens)) was “inactive” in each case. In [4], the call was inactive.
Turning to `CSCCC=O`, the Potency result (in assay [9]; in assay [8]; with Aromatase (Homo sapiens)) was “inactive” in each case. Besides, the compound was called inactive in [4].
Turning to `CCc1ccc(CCOc2ccc(CC3SC(=O)NC3=O)cc2)nc1` (centres undefined), the Potency entry in [9], in assay [2], in assay [3], in assay [5], in assay [7] and in assay [8] was “inactive” each time. In addition, the Potency entry with Aromatase (Homo sapiens) was “inactive”. Also, in assay [4], the result was inactive.
As for `O=C(O)[C@H](O)[C@@H](O)[C@H](O)[C@H](O)CO`, the Potency entry (in assay [9]; in assay [1]; in [2]; in [8]; in the assay with Aromatase (Homo sapiens)) was “inactive” throughout. In addition, the call in [4] was inactive.
In the case of `CC1=CCC2CC1C2(C)C` (centres undefined), the Potency result in [1], in assay [2], in assay [3], in assay [5], in assay [6] and in assay [7] was “inactive” each time. For the same compound, the Potency entry (in assay [8]; with Aromatase (Homo sapiens)) was “inactive” in each case. Also, the compound was classed as inactive in assay [4].
In the case of `CCCCCCCCC/C=C/CC1CC(=O)OC1=O` (centres undefined), the Potency result in assay [9], in [2] and in assay [8] was “inactive” in each case. Moreover, in assay [4], the compound was classed as inactive.
`CCCCCCCCCCCCOCCO`: the Potency result (in [9]; in [1]; in [2]; in assay [8]; with Aromatase (Homo sapiens)) was “inactive” throughout. Also, the compound was called inactive in assay [4].
As to `CC(=O)CC(=O)Nc1ccccc1`, the Potency result (in [9]; in assay [1]; in [2]; in assay [8]; with Aromatase (Homo sapiens)) was “inactive” throughout. Further, in assay [4], the call was inactive.
With `COCCCOc1ccnc(CS(=O)c2nc3ccccc3[nH]2)c1C` (centres undefined), the Potency entry (in assay [9]; in [2]; in assay [8]; in the assay with Aromatase (Homo sapiens)) was “inactive” throughout. In addition, the Potency in [1] is 48.4 µM (active). Besides, the compound was classed as inactive in assay [4].
As to `ON=C1CCCCC1`, the Potency entry (in assay [9]; in [1]; in assay [2]; in assay [8]; in the assay with Aromatase (Homo sapiens)) was “inactive” in each case. For the same compound, in [4], the compound was classed as inactive.
As to `Cc1cccnc1`, the Potency result (in [9]; in assay [1]; in assay [2]; in assay [8]; in the assay with Aromatase (Homo sapiens)) was “inactive” in each case.
Turning to `CCCCC(CC)CO` (centres undefined), the Potency result (in [9]; in assay [1]; in [2]; in assay [8]; in the assay with Aromatase (Homo sapiens)) was “inactive” throughout. Also, the call in assay [4] was inactive.
On to `Nc1cc([N+](=O)[O-])ccc1O`, for which the Potency is 30.6 µM (active) and 60.8 µM (active) in assay [9]; 54.5 µM (active) in assay [8]. In addition, the Potency entry (in assay [1]; in [2]; with Aromatase (Homo sapiens)) was “inactive” in each case. For the same compound, in [4], the outcome was inactive.
As to `CCCCC(CC)COC(=O)C(C#N)=C(c1ccccc1)c1ccccc1` (centres undefined), the Potency result (in assay [9]; in assay [2]; in assay [8]; with Aromatase (Homo sapiens)) was “inactive” each time.
For `O=C(Oc1ccccc1)c1ccccc1`, the Potency entry (in assay [9]; in assay [1]; in assay [2]; in assay [8]; in the assay with Aromatase (Homo sapiens)) was “inactive” each time. Besides, in assay [4], the outcome was inactive.
Regarding `CCCCCC/C(C=O)=C\c1ccccc1`, the Potency result (in assay [9]; in assay [1]; in assay [2]; in [8]; in the assay with Aromatase (Homo sapiens)) was “inactive” throughout. Further, the compound was classed as inactive in assay [4].
Take `Cc1ccc(S(N)(=O)=O)cc1`: the Potency result (in [9]; in assay [1]; in assay [2]; in assay [8]; with Aromatase (Homo sapiens)) was “inactive” throughout. Moreover, the compound was classed as inactive in assay [4].
For the compound `Cc1cnc(C(=O)NCCc2ccc(S(=O)(=O)NC(=O)NC3CCCCC3)cc2)cn1`, the Potency result in assay [1], in assay [2], in [3], in assay [5], in assay [6] and in assay [7] was “inactive” in each case. Further, the Potency entry in assay [8] is “inactive”. The outcome in [4] was inactive.
For the compound `CCOC(=O)NNc1nncc2ccccc12`, the Potency entry in [1], in assay [2], in assay [3], in assay [5], in assay [6] and in assay [7] was “inactive” each time. Moreover, the Potency result (in [8]; with Aromatase (Homo sapiens)) was “inactive” in each case. Moreover, the call in assay [4] was inactive.
`OCCOCCOCCO`: the Potency entry in assay [9], in assay [3], in assay [5], in [6], in assay [7] and in assay [8] was “inactive” in each case. For the same compound, the Potency entry with Aromatase (Homo sapiens) was “inactive”. Moreover, the result in [4] was inactive.
In the case of `OCC(CO)(CBr)CBr`, the Potency result (in [9]; in assay [1]; in [2]; in [8]; with Aromatase (Homo sapiens)) was “inactive” throughout. The compound was called inactive in [4].
Take `C=CCNC(N)=S`: the Potency result (in [9]; in assay [1]; in [2]; in assay [8]; in the assay with Aromatase (Homo sapiens)) was “inactive” in each case. The compound was classed as inactive in assay [4].
`CCCC(C)=O`: the Potency entry (in assay [9]; in assay [1]; in [2]; in [8]; with Aromatase (Homo sapiens)) was “inactive” in each case. Besides, in assay [4], the compound was classed as inactive.
As for `CCCCCCCCCCCCc1ccccc1`, the Potency entry (in assay [9]; in assay [8]; in the assay with Aromatase (Homo sapiens)) was “inactive” in each case. In addition, the compound was called inactive in assay [4].
On to `N[C@@H](Cc1cc(I)c(Oc2cc(I)c(O)c(I)c2)c(I)c1)C(=O)O`, for which the Potency entry (in [9]; in assay [1]; in assay [8]; with Aromatase (Homo sapiens)) was “inactive” each time. Besides, the Potency in assay [2] is 8.4 nM (active) and 10.9 nM (active). Also, the result in [4] was inactive.
Take `COc1ccc(Cl)cc1C(=O)NCCc1ccc(S(=O)(=O)NC(=O)NC2CCCCC2)cc1`: the Potency entry (in assay [9]; in [1]; in assay [2]; in assay [8]; in the assay with Aromatase (Homo sapiens)) was “inactive” in each case. Moreover, the result in assay [4] was inactive.
For the compound `CC(=O)Nc1ccccc1`, the Potency result in [1], in assay [2], in [3], in assay [5], in [6] and in assay [7] was “inactive” in each case. The Potency entry (in [8]; with Aromatase (Homo sapiens)) was “inactive” throughout. Also, the result in assay [4] was inactive.
`CC1=C(C)S(=O)(=O)CCS1(=O)=O`: the Potency result in assay [2], in [3], in assay [5], in [6], in assay [7] and in assay [8] was “inactive” each time. For the same compound, in the assay with Aromatase (Homo sapiens), the Potency entry was “inactive”. The call in assay [4] was inactive.

These data come from PubChem BioAssay (Tox21).
